# Experimental data as given in the supplement of paper PMC8728848.
# This excerpt belongs to a sample that is enriched for the strongest signals.
# Assays:
# Assay in all cases: glycan array binding signal (z-score within array); higher = stronger binding
# Settings in all cases: glycan notation: IUPAC condensed, linker removed
# [1] = target: Fuc(a1-2)Gal(b1-4)GlcNAc(b1-3)Gal(b1-4)GlcNAc(b1-3)Gal(b1-4)GlcNAc
# In short: (§1)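 Glycan array data came from 3228 arrays in the Consortium for Functional Glycomics database, and only arrays with an available protein sequence were kept. Glycan names were put into IUPAC-condensed notation, and columns mapping to the same glycan were averaged. The binding signal is a within-array Z-score, averaged across arrays of one protein sequence run at different concentrations or buffers and across linkers. A negative Z-score can be read as non-binding.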
# Fuc(a1-2)GlcNAc = target: Fuc(a1-2)GlcNAc
# In short: as §1
# Fuc(b1-3)GlcNAc = target: Fuc(b1-3)GlcNAc
# In short: as §1
# Gal(a1-3)GalNAc = target: Gal(a1-3)GalNAc
# In short: as §1
# Gal(a1-4)Gal(b1-4)Glc = target: Gal(a1-4)Gal(b1-4)Glc
# In short: as §1
# [2] = target: Gal(b1-3)[GlcNAc(b1-6)]GalNAc
# In short: as §1
# [3] = target: Gal(b1-4)GlcNAc(b1-6)[Gal(b1-3)]GalNAc
# In short: as §1
# GalNAc(b1-3)GalNAc = target: GalNAc(b1-3)GalNAc
# In short: as §1
# GlcNAc(b1-3)Gal(b1-4)Glc = target: GlcNAc(b1-3)Gal(b1-4)Glc
# In short: as §1
# [4] = target: GlcNAc(b1-3)[GlcNAc(b1-6)]GlcNAc(b1-4)GlcNAc
# In short: as §1
# [5] = target: GlcNAc(b1-4)GlcNAc(b1-4)GlcNAc
# In short: as §1
# Man(a1-2)Man(a1-3)Man = target: Man(a1-2)Man(a1-3)Man
# In short: as §1
# [6] = target: Neu5Ac(a2-3)Gal(b1-3)[Fuc(a1-4)]GlcNAc(b1-3)Gal(b1-4)[Fuc(a1-3)]GlcNAc
# In short: as §1
# [7] = target: Neu5Ac(a2-3)[Neu5Ac(a2-6)]GalNAc
# In short: as §1
# [8] = target: Fuc(a1-2)Gal(b1-4)GlcNAc6S
# In short: as §1
# [9] = target: Fuc(a1-2)Gal(b1-4)[Fuc(a1-3)]GlcNAc(b1-3)Gal(b1-4)[Fuc(a1-3)]GlcNAc(b1-3)Gal(b1-4)[Fuc(a1-3)]GlcNAc
# In short: as §1
# [10] = target: Fuc(a1-2)Gal6S(b1-4)Glc6S
# In short: as §1
# Fuc(a1-2)[Gal(a1-3)]Gal = target: Fuc(a1-2)[Gal(a1-3)]Gal
# In short: as §1
# [11] = target: Fuc(a1-2)[GalNAc(a1-3)]Gal(b1-4)GlcNAc
# In short: as §1
# Gal3S(b1-4)GlcNAc = target: Gal3S(b1-4)GlcNAc
# In short: as §1
# Gal3S4S(b1-4)GlcNAc = target: Gal3S4S(b1-4)GlcNAc
# In short: as §1
# Gal3S6S(b1-4)GlcNAc6S = target: Gal3S6S(b1-4)GlcNAc6S
# In short: as §1
# Gal6S(b1-4)Glc6S = target: Gal6S(b1-4)Glc6S
# In short: as §1
# Gal6S(b1-4)GlcNAc6S = target: Gal6S(b1-4)GlcNAc6S
# In short: as §1
# [12] = target: GlcNAc(b1-2)Gal(b1-3)GalNAc
# In short: as §1
# [13] = target: Man(a1-2)Man(a1-3)[Man(a1-2)Man(a1-6)]Man(a1-6)[Man(a1-2)Man(a1-2)Man(a1-3)]Man
# In short: as §1
# Neu5Ac(a2-3)Gal(b1-4)Glc = target: Neu5Ac(a2-3)Gal(b1-4)Glc
# In short: as §1
# [14] = target: Neu5Ac(a2-6)Gal(b1-4)GlcNAc(b1-2)Man(a1-6)[Gal(b1-4)GlcNAc(b1-2)Man(a1-3)]Man(b1-4)GlcNAc(b1-4)GlcNAc
# In short: as §1
# Neu5Ac(a2-6)GalNAc = target: Neu5Ac(a2-6)GalNAc
# In short: as §1
# [15] = target: Fuc(a1-2)Gal(b1-4)[Fuc(a1-3)]GlcNAc
# In short: as §1
# [16] = target: Fuc(a1-2)Gal6S(b1-4)GlcNAc
# In short: as §1
# [17] = target: Fuc(a1-2)[Gal(a1-3)]Gal(b1-3)GlcNAc
# In short: as §1
# [18] = target: Fuc(a1-2)[GalNAc(a1-3)]Gal
# In short: as §1
# [19] = target: Gal(a1-3)Gal(b1-4)[Fuc(a1-3)]GlcNAc
# In short: as §1
# Gal(b1-2)Gal = target: Gal(b1-2)Gal
# In short: as §1
# [20] = target: Gal(b1-3)GalNAc(b1-3)Gal(a1-4)Gal(b1-4)Glc
# In short: as §1
# [21] = target: Gal(b1-3)[Fuc(a1-4)]GlcNAc(b1-3)Gal(b1-3)[Fuc(a1-4)]GlcNAc
# In short: as §1
# [22] = target: Gal(b1-4)GalNAc(b1-3)[Fuc(a1-2)]Gal(b1-4)GlcNAc
# In short: as §1
# [23] = target: Gal(b1-4)GlcNAc(a1-6)Gal(b1-4)GlcNAc
# In short: as §1
# [24] = target: Gal(b1-4)GlcNAc(b1-3)[Gal(b1-4)GlcNAc(b1-6)]Gal(b1-4)GlcNAc
# In short: as §1
# [25] = target: Gal(b1-4)GlcNAc(b1-3)[GlcNAc(b1-6)]Gal(b1-4)GlcNAc
# In short: as §1
# GalNAc(b1-3)Gal = target: GalNAc(b1-3)Gal
# In short: as §1
# [26] = target: GalNAc(b1-3)Gal(a1-4)Gal(b1-4)GlcNAc
# In short: as §1
# GlcA(b1-6)Gal = target: GlcA(b1-6)Gal
# In short: as §1
# [27] = target: GlcNAc(b1-4)GlcNAc(b1-4)GlcNAc(b1-4)GlcNAc(b1-4)GlcNAc
# In short: as §1
# [28] = target: GlcNAc(b1-6)Gal(b1-4)GlcNAc
# In short: as §1
# [29] = target: Neu5Ac(a2-3)Gal(b1-4)GlcNAc(b1-2)Man(a1-3)[Neu5Ac(a2-6)Gal(b1-4)GlcNAc(b1-2)Man(a1-6)]Man(b1-4)GlcNAc(b1-4)GlcNAc
# In short: as §1
# [30] = target: Neu5Ac(a2-3)GalNAc(b1-4)GlcNAc
# In short: as §1
# Neu5Ac(a2-6)Gal = target: Neu5Ac(a2-6)Gal
# In short: as §1
# [31] = target: Neu5Ac(a2-6)Gal(b1-4)GlcNAc6S
# In short: as §1
# [32] = target: Neu5Ac(a2-8)Neu5Ac(a2-8)Neu5Ac(a2-3)Gal(b1-4)Glc
# In short: as §1
# [33] = target: Neu5Ac9Ac(a2-6)Gal(b1-4)GlcNAc
# In short: as §1
# [34] = target: Neu5Gc(a2-3)Gal(b1-4)GlcNAc
# In short: as §1
binder,measurement,setting,value
"F17eG (Escherichia coli), Q9RH92 (protein) MTNFYKVFLAVFILVCCNISHAAVSFIGSTENDVGPSQSSYSRTHAMDNLPFVYNTGYNIGYQNANVWRISGGFCVGLDGKVDLPVVGSLDGQSIYGLTEEVGLLIWMGDTNYSRGTAMSGNSWENVFSGWCVGNYVSTQGLSVHVRPVILKRNSSAQYSVQKTSIGSIRMRPYNGSSAGSVQTTVNFSLNPFTLNDTVTSCRLLTPSAVNVSLAAISAGQLPSSGDEVVAGTTSLKLQCDAGVTVWATLTDATTPSNRSDILTLTGASTATGVGLRIYKNTDSTPLKFGPDSPVKGNENQWQLSTGTETSPSVRLYVKYVNTGEGINPGTVNGISTFTFSYQ",glycan array binding signal (z-score),[1],-0.298
same,glycan array binding signal (z-score),Fuc(a1-2)GlcNAc,-0.176
same,glycan array binding signal (z-score),Fuc(b1-3)GlcNAc,-0.315
same,glycan array binding signal (z-score),Gal(a1-3)GalNAc,-0.302
same,glycan array binding signal (z-score),Gal(a1-4)Gal(b1-4)Glc,-0.293
same,glycan array binding signal (z-score),[2],4.13
same,glycan array binding signal (z-score),[3],-0.31
same,glycan array binding signal (z-score),GalNAc(b1-3)GalNAc,4.3
same,glycan array binding signal (z-score),GlcNAc(b1-3)Gal(b1-4)Glc,4.59
same,glycan array binding signal (z-score),[4],4.3
same,glycan array binding signal (z-score),[5],0.197
same,glycan array binding signal (z-score),Man(a1-2)Man(a1-3)Man,-0.302
same,glycan array binding signal (z-score),[6],-0.097
same,glycan array binding signal (z-score),[7],-0.208
"CBM32-4 (Clostridium perfringens), P26831 (protein) MGSSHHHHHHSSGLVPRGSHMASVYEPSLVDAYVGDDGAKKAVDGDLKTRVKFLGAPSTGDTIVYDLGQEILVDNLKYVVLDTEVDHVRDGKIQLSLDGETWTDAINIGDGVENGVDDMFSTPLKNGYKHGNQSGGIVPIDSAYVEGDNLNQKARYVRILFTAPYRHRWTVINELMINNGEYIPTVNDPT",glycan array binding signal (z-score),[8],-0.104
same,glycan array binding signal (z-score),[9],-0.29
same,glycan array binding signal (z-score),[10],4.3
same,glycan array binding signal (z-score),Fuc(a1-2)[Gal(a1-3)]Gal,-0.4
same,glycan array binding signal (z-score),[11],-0.266
same,glycan array binding signal (z-score),Gal3S(b1-4)GlcNAc,-0.195
same,glycan array binding signal (z-score),Gal3S4S(b1-4)GlcNAc,3.87
same,glycan array binding signal (z-score),Gal3S6S(b1-4)GlcNAc6S,5.67
same,glycan array binding signal (z-score),Gal6S(b1-4)Glc6S,4.96
same,glycan array binding signal (z-score),Gal6S(b1-4)GlcNAc6S,4.9
same,glycan array binding signal (z-score),[12],-0.264
same,glycan array binding signal (z-score),Man(a1-2)Man(a1-3)Man,-0.021
same,glycan array binding signal (z-score),[13],-0.564
same,glycan array binding signal (z-score),Neu5Ac(a2-3)Gal(b1-4)Glc,-0.183
same,glycan array binding signal (z-score),[14],-0.336
same,glycan array binding signal (z-score),Neu5Ac(a2-6)GalNAc,-0.363
GH95CBM (Clostridium perfringens) (protein) EKVAVETSVYLSELEWKSASTGYGEIQKDASCDGNTITLKGENGEKVSYDKGIGTHAHSEIVYSLEGLDYYDYFETFVGVDQEMAGTVASISFEVYLDNEKVFDSGLMTGDTTQKHVKVPIAGKNTLKLVVKDGGDSIGSDHGSFGDAKLT,glycan array binding signal (z-score),[8],-0.334
same,glycan array binding signal (z-score),[15],-0.325
same,glycan array binding signal (z-score),[16],-0.296
same,glycan array binding signal (z-score),[17],-0.321
same,glycan array binding signal (z-score),[18],-0.291
same,glycan array binding signal (z-score),[19],4.88
same,glycan array binding signal (z-score),Gal(b1-2)Gal,2.38
same,glycan array binding signal (z-score),[20],4.91
same,glycan array binding signal (z-score),[21],-0.312
same,glycan array binding signal (z-score),[22],4.18
same,glycan array binding signal (z-score),[23],-0.283
same,glycan array binding signal (z-score),[24],-0.311
same,glycan array binding signal (z-score),[25],-0.326
same,glycan array binding signal (z-score),[3],3.34
same,glycan array binding signal (z-score),GalNAc(b1-3)Gal,3.84
same,glycan array binding signal (z-score),[26],6.95
same,glycan array binding signal (z-score),GlcA(b1-6)Gal,-0.227
same,glycan array binding signal (z-score),GlcNAc(b1-3)Gal(b1-4)Glc,-0.347
same,glycan array binding signal (z-score),[27],-0.133
same,glycan array binding signal (z-score),[28],-0.319
same,glycan array binding signal (z-score),[13],1.43
same,glycan array binding signal (z-score),[6],-0.265
same,glycan array binding signal (z-score),[29],-0.357
same,glycan array binding signal (z-score),[30],-0.362
same,glycan array binding signal (z-score),Neu5Ac(a2-6)Gal,-0.355
same,glycan array binding signal (z-score),[31],-0.298
same,glycan array binding signal (z-score),[32],-0.343
same,glycan array binding signal (z-score),[33],-0.367
same,glycan array binding signal (z-score),[34],-0.34
